Screens as filed in PubChem BioAssay.
NCOA1 inh – SRC1 coactivator transcriptional activity inhibitors, primary screen, cell-based, luminescence. HEK293 GAL4-SRC1 luciferase reporter. AID 588354, 2011. 360,000 tested, 0.12% active. inhibition, % at 3.6 µM. Nuclear receptor coactivator 1 (Homo sapiens), Q15788;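 active means inhibition above the campaign mean plus 3 SD, with each screening campaign given its own cutoff, cut at about 60% in these data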;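 further: 0% = DMSO treated cells and 100% = gossypol at 36 µM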
COUP-TFII inh – NR2F2 transcriptional activity inhibitors, primary screen, cell-based, luciferase reporter, HEK293T, luminescence; COUP transcription factor 2 (Homo sapiens), P24468; HEK293T NGFI-A luciferase reporter; inhibition, % at 8.6 µM; 370,000 tested, 0.7% active;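 active means inhibition above a per-plate cutoff, mean inhibition of test wells between control levels plus 3 SD, cut at about 38% in these data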;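 further: cells cotransfected with COUP-TFII expression vector driving the NGFI-A reporter; 0% = median of COUP-TF2 test wells and 100% = reporter-only cells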
NCOA3 inh – SRC3 coactivator transcriptional activity inhibitors, primary screen, cell-based, luminescence; 360,000 tested, 0.17% active; inhibition, % at 3.6 µM; Nuclear receptor coactivator 3 (Homo sapiens), Q9Y6Q9; HEK293 GAL4-SRC3 luciferase reporter;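 active means inhibition above a per-campaign cutoff, the mean of all compounds plus 3 SD, cut at about 60% in these data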;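 further: 0% = DMSO-treated cells and 100% = gossypol-treated cells at 36 µM; higher means less SRC3-driven luciferase light from the GAL4 reporter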
SRC2 inh – inhibition of GAL4-SRC2 driven luciferase reporter, primary screen, SRC2 inhibitor project, cell-based, luminescence | Nuclear receptor coactivator 2 (Homo sapiens), Q15596 | HEK293 GAL4-SRC2 luciferase reporter | inhibition, % at 9 µM | 370,000 tested, 0.17% active;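 active means inhibition above the mean inhibition of all tested compounds plus 3 SD, set per campaign, cut at about 52% in these data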;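 further: 0% = DMSO treated cells and 100% = cells given Gossypol at 36 µM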
Target sequence (Q15596 whole entry, looked up, the tested form may be a part): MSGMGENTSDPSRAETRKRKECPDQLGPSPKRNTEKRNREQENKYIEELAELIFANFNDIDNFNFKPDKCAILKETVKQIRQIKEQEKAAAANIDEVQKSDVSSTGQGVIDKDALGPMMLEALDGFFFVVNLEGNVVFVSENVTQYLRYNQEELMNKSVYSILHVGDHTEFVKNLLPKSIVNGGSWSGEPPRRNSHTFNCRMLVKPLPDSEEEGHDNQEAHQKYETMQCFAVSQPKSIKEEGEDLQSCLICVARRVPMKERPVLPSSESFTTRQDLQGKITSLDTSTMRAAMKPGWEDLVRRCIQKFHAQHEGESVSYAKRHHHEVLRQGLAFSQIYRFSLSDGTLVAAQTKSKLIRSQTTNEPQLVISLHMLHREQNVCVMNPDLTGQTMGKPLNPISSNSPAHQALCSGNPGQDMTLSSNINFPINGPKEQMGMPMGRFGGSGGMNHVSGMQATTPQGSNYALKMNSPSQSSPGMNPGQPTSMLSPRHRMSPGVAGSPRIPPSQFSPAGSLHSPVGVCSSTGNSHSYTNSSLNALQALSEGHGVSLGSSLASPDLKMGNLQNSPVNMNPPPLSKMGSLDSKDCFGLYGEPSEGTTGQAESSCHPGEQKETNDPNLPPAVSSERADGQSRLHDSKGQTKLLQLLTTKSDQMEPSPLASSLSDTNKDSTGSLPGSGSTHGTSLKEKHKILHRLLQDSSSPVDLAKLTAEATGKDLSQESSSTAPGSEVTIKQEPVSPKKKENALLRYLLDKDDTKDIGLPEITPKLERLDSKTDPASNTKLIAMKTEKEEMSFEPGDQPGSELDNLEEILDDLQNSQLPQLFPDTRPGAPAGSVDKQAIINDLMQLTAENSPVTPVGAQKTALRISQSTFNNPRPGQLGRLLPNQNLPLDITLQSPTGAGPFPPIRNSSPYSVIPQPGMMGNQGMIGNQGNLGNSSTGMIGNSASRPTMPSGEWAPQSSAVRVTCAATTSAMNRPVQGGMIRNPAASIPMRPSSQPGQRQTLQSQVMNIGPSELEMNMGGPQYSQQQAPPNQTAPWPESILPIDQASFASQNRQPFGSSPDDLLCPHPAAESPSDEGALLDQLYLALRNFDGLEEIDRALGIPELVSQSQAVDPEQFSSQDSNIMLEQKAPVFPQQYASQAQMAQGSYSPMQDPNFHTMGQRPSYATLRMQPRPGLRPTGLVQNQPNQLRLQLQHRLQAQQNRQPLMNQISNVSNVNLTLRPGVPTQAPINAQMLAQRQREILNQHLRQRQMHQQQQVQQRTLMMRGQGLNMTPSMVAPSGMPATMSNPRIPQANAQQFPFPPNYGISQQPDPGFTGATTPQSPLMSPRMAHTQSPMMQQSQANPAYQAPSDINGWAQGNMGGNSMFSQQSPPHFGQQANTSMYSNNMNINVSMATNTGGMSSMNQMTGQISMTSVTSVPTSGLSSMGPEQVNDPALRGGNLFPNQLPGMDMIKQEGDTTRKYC
LRH-1 inv ag – LRH-1 (NR5A2) inverse agonists, primary screen, cell-based, luminescence, HEK293T, StAR-luciferase reporter; Nuclear receptor subfamily 5 group A member 2 (Homo sapiens), O00482; LRH-1 transfected, 24 h; inhibition, % at 3.6 µM; 360,000 tested, 0.13% active;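 active means inhibition above the mean inhibition of all tested compounds plus 3 SD, cut at about 73% in these data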;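 further: 0% = DMSO wells and 100% = reporter-only cells lacking LRH-1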
VP16 Luc counter – Gal4-VP16 luciferase reporter inhibitors, counter-screen for COUP-TFII antagonist project, cell-based, luminescence, HEK293. inhibition, % at 8.5 µM. shares compounds with COUP-TFII inh. 2,500 tested, 25% active. AID 687007, 2013; in the data active means inhibition above about 13%
NR2F2 inh conf – NR2F2 transcriptional activity inhibitors, confirmation, cell-based, luciferase reporter, HEK293, triplicate; shares compounds with COUP-TFII inh; HEK293 NGFI-A luciferase reporter, luminescence; inhibition, % at 8.5 µM; 2,500 tested, 45% active;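 active means mean inhibition over three repeats above a set limit taken from the earlier primary screen, cut at about 38% in these data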;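 further: 100% = cells given the luciferase reporter alone without the COUP-TF2 vector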
Starred values were filed as active, the others as inactive; · = no result shown. The list is not random: actives were taken first. Their share in the collection is about 0.81%.

SMILES	NCOA1 inh	COUP-TFII inh	NCOA3 inh	SRC2 inh	LRH-1 inv ag	VP16 Luc counter	NR2F2 inh conf
C=CCN=c1scc(-c2ccc(F)cc2)n1/N=C/c1ccccn1	-124	-28	-237	-6	-228	·	·
COc1ccc([C@H]2CC(=O)C=C(c3ccc(Oc4ccccc4)cc3)C2)cc1OC	-7	44*	-4	40	-3	-5	12
CCN(CC)c1ccc(/C=C/c2ccc3ccc(OC)cc3[n+]2CC)cc1	46	51*	51	-18	74*	20*	67*
Cc1nc(N2CCN(Cc3ccccc3)CC2)nc2c1C(=O)CC(C)C2 (centres undefined)	-7	14	-7	1	-19	·	·
O=C(Nc1ccc(S(=O)(=O)NCc2cccnc2)cc1)c1ccccc1Cl	15	40*	22	16	25	6	28
CCOc1ccc(OCC)c(NC(=O)c2nnn(CC(=O)Nc3cc(C)cc(C)c3)c2N)c1	-13	-1	18	-12	15	·	·
CC1Cc2ccccc2N1c1ncnc(N)c1[N+](=O)[O-] (centres undefined)	66*	47*	64*	72*	41	21*	34
Cc1cc(N)nc(SCC(=O)N2C(C)CCCC2C)n1 (centres undefined)	1	-4	9	-9	2	·	·
COc1ccc(C(C(=O)NC2CCCC2)n2c(CSCCOc3ccccc3)nc3ccccc32)cc1 (centres undefined)	·	70*	·	79*	21	28*	46*
CSc1cccc(NS(=O)(=O)c2ccc3c(c2)CCN3C(C)=O)c1	19	45*	23	24	9	6	48*
Nc1ccc(-c2cc3ccccc3oc2=O)cc1	42	88*	65*	85*	56	81*	80*
COc1ccc(CN(C)C(=O)/C=C/c2ccc(S(=O)(=O)N3CCCCCC3)cc2)cc1	-9	38*	18	13	10	10	27
CC(C)Cc1ccc(C(C)C(=O)Nc2ccccc2O)cc1 (centres undefined)	13	49*	15	33	34	7	50*
NS(=O)(=O)c1cccc(NS(=O)(=O)c2cccc(C(F)(F)F)c2)c1	-3	43*	10	2	10	3	3
c1ccc(-c2csc3ncnc(NCc4ccccn4)c23)cc1	-38	21	16	34	16	·	·
COc1ccc(N(/N=C2\Sc3ccccc3C2=O)C(C)=O)cc1	-108	-13	-68	-44	-98	·	·
COCCn1c(C)cc(C(=O)CSc2ccc(NC(C)=O)cc2)c1C	-9	-13	-13	-19	-1	·	·
COc1ccc(CCC(=O)Nc2ccc(Cl)c(S(=O)(=O)N3CCCC3)c2)cc1	31	59*	19	21	27	-1	38*
Cc1nc2sccn2c1-c1csc(NCc2ccccc2)n1	17	38*	17	22	18	-16	21
Cc1cc(C(=O)Nc2cccnc2)on1	0	-12	-38	9	-9	·	·
CN1C(=O)C(CC(=O)Nc2ccccc2F)N(NC(=O)c2ccc(Br)cc2)C1=S (centres undefined)	6	-15	0	-2	14	·	·
O=C1C(Cl)=C(Nc2ccc3cn[nH]c3c2)C(=O)c2ccccc21	-27	41*	-13	88*	19	-18	-46
O=C(Nc1ccc2ncccc2c1)c1cccc(Br)c1	-84	-7	-132	-47	-91	·	·
CC(=NNC(=S)N1CCCCC1)c1ccccn1	48	-8	25	-29	54	·	·
CCCCCCn1c(=O)[nH]c2c(c1=O)CCC2	-2	-28	11	12	-11	·	·
SMILES	NCOA1 inh	COUP-TFII inh	NCOA3 inh	SRC2 inh	LRH-1 inv ag	VP16 Luc counter	NR2F2 inh conf
NC(=O)c1ccc(N2CCN(S(=O)(=O)c3ccccc3)CC2)c([N+](=O)[O-])c1	30	54*	5	31	38	2	43*
Cc1c(/C(O)=C2/C(=O)C(=O)N(CCN3CCOCC3)C2c2ccco2)cnn1-c1ccccc1 (centres undefined)	43	60*	46	44	20	1	46*
c1ccc(-c2nc(-c3cccnc3)cs2)cc1	-45	-6	-57	-38	-55	·	·
COc1ccccc1N1CCN(C(=O)c2cc3c(C)nc4ccccc4c3o2)CC1	-8	42*	11	17	6	-4	12
CCC(C)Nc1nc(-c2ccccn2)nc2ccccc12 (centres undefined)	19	38*	64*	18	81*	-12	3
Cn1c(=O)oc2cc(S(=O)(=O)NCc3ccncc3)ccc21	14	44*	-1	24	26	-8	-4
CC(C)(C)c1ccc(NC(=O)c2cc(C3CCCN(S(=O)(=O)c4cccc5cccnc45)C3)on2)cc1 (centres undefined)	5	-11	14	-6	1	·	·
O=C(NCCc1c[nH]c2ccccc12)c1cc([N+](=O)[O-])cc([N+](=O)[O-])c1	2	12	12	14	10	·	·
Cc1sc2ncnc(NC3CCN(Cc4ccccc4)CC3)c2c1C	27	56*	30	35	37	5	52*
COCc1nc2ccccc2n1Cc1c(F)cccc1Cl	-3	14	13	2	-10	·	·
CN(Cc1ccccc1)S(=O)(=O)c1ccc(OCC(=O)NCc2cccnc2)cc1	5	5	0	-2	-19	·	·
COc1cc(CCC(=O)Nc2ccc(S(=O)(=O)N3CCCC3)cc2)cc(OC)c1OC	6	-10	8	20	30	·	·
CCCc1nc2c(=O)n(C)c(=O)nc-2n(C)n1	87*	68*	90*	67*	89*	37*	60*
CCN(CC)c1nc(C=Cc2ccc(N(C)C)cc2)c2nccnc2n1	-7	88*	1	66*	12	-12	-4
COc1ccc2c(c1OC)C(=O)N(c1ccccn1)C2	-106	-20	-83	-50	-130	·	·
O=C(OCc1nnc(-c2ccccc2)o1)C1=COCCO1	-33	-11	14	-34	8	·	·
Cc1c(C=O)c2ccccc2n1CCOc1ccccc1F	-17	45*	8	13	3	-6	23
CCOc1ccc(-c2cc(C(=O)Nc3ccc(C)c(NS(C)(=O)=O)c3)[nH]n2)c(C)c1	29	62*	18	16	26	-6	22
